Holding throughout (assay): NCI-60 one-dose screen, 48 h (100 = growth as untreated, 0 = no growth, -100 = all killed)
Holding throughout (conditions): 10 µM unless noted

The subject of assay [1] is EKVX NSCLC.
In assay [2] the test system is SN12C renal.
In assay [3] the test system is UO-31 renal.
Assay [4] deals with ACHN renal.
Assay [5] relates to CAKI-1 renal.
Assay [6] has as its system A498 renal.
Assay [7] concerns CCRF-CEM leukemia.
Assay [8] deals with MOLT-4 leukemia.
For assay [9], the system named is RPMI-8226 leukemia.
Assay [10] relates to OVCAR-8 ovarian.
For assay [11], the system named is OVCAR-5 ovarian.
In assay [12] the test system is OVCAR-4 ovarian.
Assay [13] deals with SK-OV-3 ovarian.
The subject of assay [14] is IGROV1 ovarian.
The test system of assay [15] is OVCAR-3 ovarian.
The test system of assay [16] is HS 578T breast.
Assay [17] concerns NCI/ADR-RES ovarian.
Assay [18] deals with T-47D breast.
In assay [19] the test system is SR leukemia.

Each structure is given as a SMILES string. Compounds without any hit were thinned out: in the full panel of roughly 83,000, 20% have a hit.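 The test compound was applied at a single concentration to cells in 96-well plates for 48 hours, and percent growth was recorded.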 Unmarked numbers belong to inactive results. Calls of active or inactive are those of the source. The calls were made as follows: active = growth percent below 10; inactive = the rest.

Turning to `O=C(CN1CCOCC1)NNc1ncnc2ccccc12`, the growth in assay [1] is 85.7%; in assay [2], 89.4%; in assay [3] it was 71.5%; in [4], -91% (active); in assay [5], 93.9%; in [6], 111%. For the same molecule, the growth is 13.8% in [7]; 74.6% in assay [8]; 90.9% in [9]; 102% in assay [10]; 69.3% in [11]; 96.1% in [12]. The growth was 107% in [13]; 79.3% in assay [14]; 64.7% in [15]; 89.5% in assay [16]; 104% in assay [17]; 41.6% in [18].

As to `Cc1cccc2sc(/N=C(\N)C(Cl)(Cl)Cl)nc12`, the growth was 71% in assay [1]; 110% in [2]; 90.5% in assay [3]; 98.4% in assay [4]; 92.7% in assay [6]; 107% in [7]. Besides, the growth in [8] is 103%; in assay [19] it was 100%; in assay [10], 102%; in assay [11] it was 119%; in assay [12], 97.4%; in assay [13], 101%. Besides, the growth in assay [14] was 98.3%; in assay [15], 115%; in [16] it was 97.1%; in assay [17], 108%; in assay [18], 74.8%.

As to `CCCCCCNC(=O)Oc1ccc(/C(=C(/C)c2ccccc2)c2ccc(OCCN3CCCCCC3)cc2)cc1`, the growth in assay [1] is 64.2%; in assay [2], 42.8%; in [3], 28.9%; in [4], 69.3%; in [5] it was 35.9%; in assay [6], 78.7%. The growth in assay [7] is 16.3%; in assay [8], 4.41% (active); in assay [9], -27.7% (active); in assay [10], 66.1%; in assay [11], 69.3%; in assay [12], 49.7%. Also, the growth in assay [13] is 98.7%; in [14], 51.4%; in assay [15], 48.9%; in assay [16], 51.4%; in assay [17], 64.5%; in assay [18], 21.6%.

For the molecule `Cc1cc(C(NC(=O)CCCCCNc2cccc3c2C(=O)N(C2CCC(=O)NC2=O)C3=O)c2cccnc2)c(O)c2ncccc12` (configuration not stated), the growth in assay [1] was 34.3%; in assay [2], 20.1%; in assay [3], 18.7%; in assay [4] it was 35.6%; in [5], 14.2%; in assay [7], -4.83% (active). The growth in [8] was 1.29% (active); in [19] it was 11.6%; in [9] it was 14.6%; in [10] it was 11.1%; in assay [11], 49.8%; in [12], 19.4%. Besides, the growth in assay [13] was 25.4%; in assay [14] it was 9.13% (active); in [15] it was 14.2%; in [16], 1.22% (active); in assay [17] it was 79.6%; in [18], 12.1%.

On to `Cc1nc(-c2cc3ccccc3oc2=O)ccc1C(=O)/C=C/c1ccc(N2CCOCC2)cc1`, for which the growth was 86.6% in assay [1]; 83.8% in assay [2]; 83.9% in assay [3]; 70.9% in assay [4]; 65.1% in assay [5]; 75.2% in [6]. Moreover, the growth in assay [8] was 66.1%; in assay [19], 26%; in assay [9], 93.4%; in assay [10], 81%; in assay [11], 101%; in assay [12], 72.4%. The growth was 88.7% in assay [13]; 82.6% in assay [14]; 87% in assay [15]; 59.7% in assay [16]; 67.3% in assay [17]; 80.2% in [18].

Regarding `COc1ccc(-c2csc(N/N=C/c3c(-c4ccc(S(C)(=O)=O)cc4)nc4ccccn34)n2)cc1`, the growth in [1] is 106%; in assay [2], 105%; in assay [3], 87%; in assay [4] it was 102%; in assay [5], 93.4%; in assay [6] it was 85.9%. Besides, the growth was 92.4% in assay [8]; 94.5% in assay [19]; 91.4% in assay [9]; 103% in assay [10]; 108% in assay [11]; 105% in assay [12]. Further, the growth in assay [13] was 136%; in assay [14], 115%; in assay [15] it was 124%; in assay [16] it was 118%; in assay [17] it was 110%; in assay [18] it was 87.8%.

Turning to `COC(=O)c1ccc(NC(=S)N2CCc3ccc([N+](=O)[O-])cc3C2)cc1O`, the growth is 99.2% in assay [1]; 99.8% in assay [2]; 85.5% in assay [3]; 95.4% in assay [4]; 92.7% in assay [5]; 94.9% in [7]. Moreover, the growth in assay [8] is 91.7%; in assay [19] it was 95.5%; in assay [9], 101%; in [10], 101%; in assay [11], 103%; in [12], 112%. The growth in assay [13] is 98.4%; in assay [14] it was 99%; in assay [15], 116%; in assay [16], 102%; in assay [17], 107%; in assay [18], 103%.

In the case of `Cc1sc2nc(NCc3ccccc3Cl)[nH]c(=O)c2c1C`, the growth in assay [1] is 98.1%; in assay [2], 93.8%; in assay [3], 94.5%; in assay [4], 94.8%; in [5], 87.2%; in assay [6], 81.3%. Moreover, the growth in assay [10] is 88.1%; in [11], 102%; in assay [12] it was 101%; in [13], 114%; in assay [14], 90.6%; in [15], 123%. In addition, the growth was 99% in assay [16], 104% in assay [17] and 94.6% in assay [18].

As for `N#Cc1c(-c2ccc(F)cc2)nc2c(C#N)c(Nc3ccccc3)nn2c1N`, the growth was 92.8% in assay [1]; 97.7% in assay [2]; 90.7% in assay [3]; 105% in [4]; 66.3% in [6]; 96.1% in assay [7]. For the same molecule, the growth in assay [8] is 102%; in assay [19], 93.3%; in assay [9], 104%; in [10], 101%; in assay [11] it was 98.9%; in assay [12], 103%. For the same molecule, the growth was 117% in assay [13]; 107% in assay [14]; 106% in assay [15]; 99.6% in [16]; 103% in assay [17]; 88.3% in [18].

Turning to `O=C(N/N=C/c1ccc([N+](=O)[O-])s1)c1[nH]c2ccc(Br)cc2c1-c1ccccc1`, the growth was 9.91% (active) in [1]; 17.5% in assay [2]; 46.6% in [3]; 12.7% in assay [4]; 23.6% in assay [5]; 9.21% (active) in assay [8]. In addition, the growth in assay [19] is 7.33% (active); in assay [9] it was 0.935% (active); in [10], -8.62% (active); in assay [11], 27.9%; in [12] it was 55.9%; in assay [13], 45.8%. The growth was 24.4% in assay [14]; 24.1% in assay [15]; 11.6% in assay [16]; 17.3% in [17]; 59.7% in assay [18].

Turning to `CN(C)CCCOc1c2ccc(Cl)cc2nc2c1oc1ccc(Cl)cc12`, the growth in [1] is 31.8%; in assay [2], 21.4%; in [3], 2.96% (active); in [4] it was -85.6% (active); in assay [5] it was -12.1% (active); in [6], -6.7% (active). Besides, the growth in assay [8] is 1.92% (active); in assay [19] it was -31.1% (active); in [9], -20.8% (active); in [10], 26.7%; in [11], 21.3%; in assay [12], 50.6%. Also, the growth in [13] is 41.4%; in [14], 6.89% (active); in [15] it was 45.4%; in [16] it was 26.3%; in [17], -20.8% (active); in assay [18], 58.7%.

With `COc1cc(-c2ccc3ncnc(NC(C)c4ccccc4)c3c2)cnc1OC` (configuration not stated), the growth is 19.5% in assay [1]; 39.1% in assay [2]; 19.1% in assay [3]; 21% in assay [4]; -14.9% (active) in [6]; 56.3% in [7]. Further, the growth was 45.1% in [8]; 43.7% in assay [19]; 26.5% in assay [9]; 55.2% in assay [10]; 42.8% in assay [11]; 49% in assay [12]. The growth in assay [13] was 40.4%; in [14], -23.2% (active); in assay [15], 25.2%; in assay [16] it was 21.1%; in [17] it was 58.8%; in assay [18], 1.57% (active).

As for `C/C(=C(/c1ccc(Cl)cc1)c1ccc(OCCN)cc1)c1ccc(C)cc1`, the growth was 98.8% in [1]; 95.7% in [2]; 83.2% in assay [3]; 96.6% in [4]; 86.6% in assay [5]; 97.4% in assay [6]. Moreover, the growth in assay [7] is 98.9%; in assay [9] it was 96.5%; in assay [10] it was 100%; in assay [11], 101%; in assay [12], 97%; in [13] it was 120%. Besides, the growth in [14] is 100%; in assay [15], 105%; in [16] it was 96.7%; in [17] it was 111%; in assay [18] it was 96.8%.

As to `COc1cc(N=Cc2sc(Nc3nccs3)nc2O)cc(OC)c1OC`, the growth is 82.2% in [1]; 94.7% in assay [2]; 59% in assay [3]; 86% in assay [4]; 69% in [5]; 72% in assay [7]. In addition, the growth in assay [8] was 78.2%; in [9] it was 81.6%; in assay [10] it was 81.2%; in assay [11], 103%; in [12], 82.9%; in [13] it was 104%. Moreover, the growth in assay [14] is 66%; in assay [15], 82.8%; in assay [16], 80.5%; in assay [17], 78.4%; in assay [18] it was 89.3%.

`N#Cc1ccc(C(=O)CSc2nc(Nc3ccc(S(N)(=O)=O)cc3)c3ccccc3n2)cc1`: the growth in assay [1] was 104%; in assay [2] it was 100%; in [3], 95.6%; in assay [4], 108%; in assay [5], 102%; in assay [7] it was 94.7%. Moreover, the growth is 106% in [8]; 95.9% in [19]; 101% in [9]; 109% in assay [10]; 110% in [11]; 113% in assay [12]. Also, the growth is 116% in assay [13]; 110% in [14]; 119% in [15]; 103% in assay [16]; 111% in assay [17]; 103% in assay [18].

Take `CN(C)CCCNc1c2ccc(Cl)cc2nc2c1oc1ccccc12`: the growth in assay [1] was -26.7% (active); in assay [2], 6.3% (active); in assay [3], 12.3%; in assay [4], -36.5% (active); in assay [5] it was 6.06% (active); in [6], 8.64% (active). Besides, the growth was -21.1% (active) in [9]; -17.9% (active) in assay [10]; 1.91% (active) in assay [11]; 8.04% (active) in [12]; 42% in [13]; -13% (active) in assay [14]. The growth is 31% in assay [15], 37% in assay [16], 2.84% (active) in [17] and 46.3% in assay [18].

Turning to `COc1cc(/C=C/C(=O)c2ccc(C)cc2)ccc1Oc1nc(NCCO)nc(N2CCOCC2)n1`, the growth is 67.8% in assay [1]; 74% in assay [2]; 51.5% in [3]; 55.7% in assay [4]; 50.4% in assay [5]; 3.44% (active) in assay [7]. Further, the growth in assay [8] was 0.537% (active); in [19], -3.65% (active); in assay [9], -18.3% (active); in assay [10] it was 76.1%; in assay [11], 83.6%; in assay [12] it was 80.6%. The growth in assay [13] is 95.9%; in assay [14], 53.9%; in [15], 75.1%; in assay [16], 79.9%; in [17] it was 54.1%; in [18], 92.4%.

(Values after PubChem BioAssay (NCI).)
